From PubChem BioAssay
In the library only some 8.7% were active in any assay of this set; here they are far more common.
Pf growth 96h – inhibits malaria parasite growth, 96 h; 320,000 tested, 6.9% active; Potency, µM (top dose mostly 28.7 µM), for inactives: at the highest dose activity change, negative = inhibition, most hits filed as inhibitors; AID 504834; P. falciparum luciferase reporter growth, 96 h
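Plates of compound plus infected erythrocytes (2% hematocrit, 0.05% parasitemia final) incubate 96 hours, 37 C, 5% CO2. Detection reagent added; reduced luminescence from the parasites' luciferase reporter flags inhibition.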
AMA1 RON2 block – disrupts binding of P. falciparum AMA1 to RON2. 360,000 tested, 0.2% active. AlphaScreen AMA1-biotinylated RON2 peptide binding. Potency, µM (top dose mostly 58.2 µM), for inactives: top-dose activity change, negative = inhibition, hits mostly inhibitors;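 note: 0% = vehicle wells and -100% = peptide control; nearly all actives have a fitted effect of over 45% in size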
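AMA1 (3D7) with his tag at 25 nM final met compounds first, then biotinylated RON2 peptide at 25 nM; detection used donor plus acceptor beads, 10 µg/mL apiece, read by AlphaScreen after 30 min at room temperature.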
Vaccinia mCherry – inhibitors of vaccinia virus infection (mCherry reporter signal); Vaccinia virus mCherry reporter infection, fluorescence; Potency, µM (highest dose often 36.5 µM), for the others: at the highest dose activity change, negative = inhibition, most hits filed as inhibitors; 310,000 tested, 0.63% active; AID 720579; calls by dose curve; tested in A549 cells; note: nearly all actives have a fitted effect of over 35% in size
VACV Venus inh – vaccinia inhibition (Venus reporter); Vaccinia virus Venus reporter expression, fluorescence; Potency, µM (highest dose often 36.5 µM), for inactives: top-dose activity change, negative = inhibition, actives largely listed as inhibitors; 330,000 tested, 0.46% active; AID 720580; calls by dose curve; tested in A549 cells; note: nearly all actives have a fitted effect of over 30% in size
Pf growth 48h – inhibits P. falciparum growth in the first generation, 48 h | P. falciparum luciferase growth in erythrocytes, 48 h | Potency, µM (titrated, usually from 28.7 µM), for inactives: top-dose activity change, negative = inhibition, actives largely listed as inhibitors | 310,000 tested, 5.9% active | AID 504832
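Luminescence readout; reporter = integrated firefly luciferase in P. falciparum. RBC culture at 2% hematocrit, 0.1% parasitemia final, 37 C/5% CO2; decreased signal taken as growth inhibition.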
* = called active by the depositor. Unless noted, calls come from the whole dose curve; as a rule, active = well fitted curve in the direction sought with a large enough effect; inconclusive = small, poorly fitted or top-dose-only effect, or another doubt; inactive = no such curve, though single readings can be large; an effect the other way counts as inactive or inconclusive. Unless noted, % is set by controls: 0 for no effect and ±100 for the full control effect; potency is the fitted concentration of half-maximal effect.

What do the screens show for `CC1(C)CC(=O)C2=C(C1)N(CCN1CCOCC1)C1=C(C(=O)CC(C)(C)C1)C2c1cccc(F)c1`?
Pf growth 96h: 0%; AMA1 RON2 block: 37%; Vaccinia mCherry: -15%; VACV Venus inh: -8%; Pf growth 48h: 12µM*

What do the screens show for `COc1ccc(NC(=O)c2cc3ccc4c5ccccc5[nH]c4c3cc2O)cc1`?
Pf growth 96h: 5.9µM*; AMA1 RON2 block: inconclusive; Vaccinia mCherry: inconclusive; VACV Venus inh: -7%; Pf growth 48h: inconclusive

How did CC(Oc1ccc(F)cc1)C(=O)Nc1cc(S(=O)(=O)N2CCOCC2)ccc1N1CCCCC1 (stereo unspecified) do in these assays?
Pf growth 96h: 3.3µM*; AMA1 RON2 block: -1%; Vaccinia mCherry: inconclusive; VACV Venus inh: -9%; Pf growth 48h: 4.7µM*

How did COc1ccc(OC)c(CCNC(=O)CC2Oc3ccccc3NC2=O)c1 (stereo unspecified) do in these assays?
Pf growth 96h: -17%; AMA1 RON2 block: 7%; Vaccinia mCherry: inactive; VACV Venus inh: -7%

Results for CN(Cc1ccc(C(C)(C)C)cc1)C(=O)Cc1ccc(S(=O)(=O)N2CCOCC2)s1 ?
Pf growth 96h: 13µM*; AMA1 RON2 block: -12%; Pf growth 48h: 9.3µM*

How did CCOc1ccc(C(=O)NCc2nc3cccnc3n2Cc2cccc(OC)c2)cc1 do in these assays?
Vaccinia mCherry: -7%; VACV Venus inh: -8%

Results for CC(C)(C)OC(=O)CC[C@@H](C(=O)N1CCN(C(=O)OC(C)(C)C)CC1)n1cc(C(Cc2ccc(O)cc2)NC(=O)OC(C)(C)C)nn1 (stereo partly specified) ?
Pf growth 96h: 4.7µM*; AMA1 RON2 block: -5%; Vaccinia mCherry: -3%; VACV Venus inh: -14%; Pf growth 48h: inconclusive

What do the screens show for `O=C(Nc1ccccc1-c1nnc(SCc2ccc(Cl)cc2)o1)c1ccccc1`?
Pf growth 96h: 0%; AMA1 RON2 block: -2%; Pf growth 48h: 13µM*

Results for N#CC1=C2SCCN2C(=O)C(C#N)C12CCCCC2 (stereo unspecified) ?
Pf growth 96h: 2.1µM*; AMA1 RON2 block: -7%; Pf growth 48h: -8%

Results for COc1ccc(Cn2c(CNS(=O)(=O)c3ccc4c(c3)CCCC4)nc3cccnc32)cc1 ?
Vaccinia mCherry: -13%; VACV Venus inh: -5%

What do the screens show for `O=c1c2c3c(sc2ncn1Cc1ccc(F)cc1)CCC3`?
Pf growth 96h: inconclusive; AMA1 RON2 block: 6%; Vaccinia mCherry: -8%; VACV Venus inh: -15%

What do the screens show for `Cc1cccc2cc(CN(Cc3ccc(F)cc3)Cc3nnnn3C3CCCC3)c(=O)[nH]c12`?
Pf growth 96h: 153%; AMA1 RON2 block: 9%; Vaccinia mCherry: -1%; VACV Venus inh: -9%; Pf growth 48h: -9%

What do the screens show for `O=C(CNC(=O)c1ccccc1)N/N=C/c1ccc([N+](=O)[O-])o1`?
Pf growth 96h: inconclusive; AMA1 RON2 block: 1%; Pf growth 48h: 4.7µM*

How did Cn1cc(S(=O)(=O)c2ccc(Cl)cc2)c(=O)c2cc(F)c(N3CCCCCC3)cc21 do in these assays?
Vaccinia mCherry: -23%; VACV Venus inh: -18%

What do the screens show for `COc1ccccc1CNC(=O)Cn1cc2c(n1)-c1c(oc(C(=O)N3CCOCC3)c1C)CC2`?
Vaccinia mCherry: -15%; VACV Venus inh: -11%

How did Cc1cccc(NC(=O)c2cc(-c3cc(Cl)ccc3O)n[nH]2)c1 do in these assays?
Pf growth 96h: 2.3µM*; AMA1 RON2 block: 56%; Vaccinia mCherry: -3%; VACV Venus inh: -20%; Pf growth 48h: 2.6µM*

How did O=C(Nc1nc2ccccc2[nH]1)c1cccs1 do in these assays?
Pf growth 96h: 0.47µM*; AMA1 RON2 block: 72%; Vaccinia mCherry: -8%; VACV Venus inh: -3%; Pf growth 48h: 374%

Results for CCN(C(=O)c1cn(C)c(=O)c2ccccc12)c1cccc(C)c1 ?
Vaccinia mCherry: -18%; VACV Venus inh: -17%

Results for COc1ccc(/C=C/C(=O)N(C(C)C)C(C)C)cc1Br ?
Pf growth 96h: inconclusive; AMA1 RON2 block: -2%; Pf growth 48h: 6.6µM*

Results for O=C(NCCc1ccccc1)c1ccc(-c2ccccc2C(F)(F)F)o1 ?
Pf growth 96h: -6%; AMA1 RON2 block: -8%; Vaccinia mCherry: -9%; VACV Venus inh: -20%; Pf growth 48h: 21%

How did O=C(Nc1ccc(C(=O)OCc2cc(=O)n3nc(C4CC4)sc3n2)cc1)c1ccccc1 do in these assays?
Vaccinia mCherry: -10%; VACV Venus inh: -12%

What do the screens show for `CC(=O)Oc1ccc(OC(C)=O)c(S(=O)(=O)c2ccc(C)c(C)c2)c1`?
Pf growth 96h: 12µM*; AMA1 RON2 block: 1%; Pf growth 48h: 23%

How did N#C/C(=C/c1ccc(Br)o1)C(N)=O do in these assays?
Pf growth 96h: 7%; AMA1 RON2 block: 4%; VACV Venus inh: inconclusive; Pf growth 48h: inconclusive

Results for CCCCCCSc1cccc(-c2nc3ccc(C)cn3c2NC2CCCCC2)c1 ?
Pf growth 96h: 5.2µM*; AMA1 RON2 block: -2%; Vaccinia mCherry: -7%; VACV Venus inh: -12%; Pf growth 48h: 9.3µM*

Results for CCn1c(C)csc1=NC(=O)c1ccccc1 ?
Pf growth 96h: -21%; AMA1 RON2 block: 30%; Vaccinia mCherry: -6%; VACV Venus inh: -5%; Pf growth 48h: 91%

Results for Nc1c(Cl)ncnc1NCc1ccccc1 ?
Pf growth 96h: 0.41µM*; AMA1 RON2 block: -8%; Pf growth 48h: -11%

What do the screens show for `CC(C)Cn1c(=O)c2ccccc2n2c(CCC(=O)NCc3ccc(Cl)cc3)nnc12`?
Vaccinia mCherry: inactive; VACV Venus inh: -13%

Results for COc1ccc2c(c1)c(=O)c(C(=O)c1ccccc1)cn2CC(=O)Nc1ccc2c(c1)OCO2 ?
Vaccinia mCherry: -4%; VACV Venus inh: -5%
